# Results taken from the supplement of paper PMC6555819.
# Tested on: PPARg:RXRa IVT, anti-PPARg (NR concentration 270 nM, RXRa partner concentration 90 nM)
# Assay: PBM binding z-score (relative to random genomic background probes); higher = stronger binding; sequences stand for … in GC…GCGATTGACAGCGTAGAATGAAGG
# Procedure, shortened: (§1)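 Scanned fluorescence from custom Agilent 4×180K protein-binding microarrays was regression-normalized. Binding z-scores use random background probes as reference. Ligand-free nuclear receptor dimers were incubated on the arrays for 1 h and detected with antibodies against each partner (one per run).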
row,Sequence,PBM binding z-score
1,GGAACGAGGGCAAAGCTGATAGCATCTGTCGACG,2.81
2,CCTAGCAGGACAATCTGGGTCACTCAAGGCTTGA,5.33
3,CGAACGAGGGCATGAGTCGATAGCAAATGCCGAT,1.89
4,TAGCCTAGGTCATGCGGGCCAGTAAAGTGTCGGC,2.75
5,CGTTACGGGTCACTGACAGGTTATAGCATTTGGA,3.74
6,AGAATCAGGTTACCAAAGATCAGGGAAACGCTTG,3.08
7,CCTACTGGGCCAAAAAGGTCATCGATGCCGATAA,4.4
8,ATATGTACGTTAAGGGTCATTCAGGTTGGTTCGC,3.15
9,TCTCGGAGGATACGAAGGTCAGAGCTTTCCAGAG,0.245
10,TCATATAGGTAAAGGTGAAAGTGGAACGATATGA,4.19
11,CCTGCTAGGTCAATGGCCAGCTAAAGCAGCTCGC,3.04
12,TCGGACAGGTGAAGGTAACTCAGGTACGCAGTCG,1.01
13,TCATATAGGTAAAACGTGAAAGTCGGTGTGGTAA,2.88
14,GCAGACAGGTGAAACGCAGGTAACTCACGGTGGC,0.811
15,CGTCCAAGGTCAGAGAGGTCAGGGAATGCCGAGT,3.4
16,GCTCGGAGGACAAGCTCAGAGCTTTGTCCGTAGA,-0.339
17,TGTAGTTGGTCACGGAGGTCACACACGACGGGTA,3.95
18,CAAACTAGGTCAAGAGGTCACAGTCCGCTTCCCG,8.53
19,CAAACTAGGTCAAGAGGTCGAAGTCCGCTTCCCG,7.97
20,GCCTACGGGTCAAAGGTTATAGCATGAATAGAAT,4.99

row,Sequence,PBM binding z-score
1,TAGCCTAGGTCATGGGCCAGCATACCACGCGAAC,3.04
2,CGAACTGGGTCATCCAGGACAGTGAATACATTGA,8.01
3,CCAGACAGGTGAAAGATAACTCAGTCTGGTACGC,0.571
4,CCTACTGGGCCATCAGGTCATTGTTATCAACGTT,5.23
5,CGAACTAGGACAAGGACAGTGAATCTCCGCACGC,3.15
6,CAGCCTAGGTCACGGCCAGTATAGGAGGAACGTT,4.36
7,TCATATAGGTAAATGCTAGGTGAAAGCCCGATCT,2.73
8,GCTCGGACGACAAGGTCAGAGCTTTGTCCGTAGA,-0.175
9,CAAGCTAGGTCACGAAAGGTCAAAGTCGAATGAC,6.14
10,TAGGCTAGGTCATGGGCCAGTATACCACGCGAAC,3.61
11,GCAGACAGGTGAAACGCAGGTAAATCAGGGTGGC,0.429
12,CCTTACGGGTCAAGGTTATTGCACGGGTGGTACG,3.61
13,ACTGACAGGTGATGAAGGTAACTCAGGCTATCAT,0.675
14,CAAACTAGGTCATCGGAAGGTCAAAGTCCGCATG,8.45
15,CAAACTAGGTAACGAAAGGTCAAAGTCGAATGAC,6.76
16,TCTCGGAGGACCCGAAGGTCAGAGCTTTCCAGAG,-0.16
17,AACACAGGGTCATCGTAGGCCAGAGTACGCACAG,3.46
18,AGAATGAGGTTATTAAGATCCGGGAATTGCGGTC,2.17
19,TCATATAGGTAAATGCTAGATGAAAGTCCGATCT,1.84
20,CCTGCTAGGTCATGGTAAGCTAATCTACAGTATG,3.92

# Tested on: PPARg DBDmut:RXRa IVT, anti-PPARg (DBD mutation: PPARg1 K132A/R137A, NR concentration 270 nM, RXRa partner concentration 90 nM)
# Assay: as above
# Procedure, shortened: as §1
row,Sequence,PBM binding z-score
1,GGAACGAGGGCAAAGCTGATAGCATCTGTCGACG,0.774
2,CCTAGCAGGACAATCTGGGTCACTCAAGGCTTGA,-0.134
3,CGAACGAGGGCATGAGTCGATAGCAAATGCCGAT,-0.75
4,TAGCCTAGGTCATGCGGGCCAGTAAAGTGTCGGC,0.246
5,CGTTACGGGTCACTGACAGGTTATAGCATTTGGA,0.269
6,AGAATCAGGTTACCAAAGATCAGGGAAACGCTTG,0.88
7,CCTACTGGGCCAAAAAGGTCATCGATGCCGATAA,-0.683
8,ATATGTACGTTAAGGGTCATTCAGGTTGGTTCGC,3.4
9,TCTCGGAGGATACGAAGGTCAGAGCTTTCCAGAG,-1.41
10,TCATATAGGTAAAGGTGAAAGTGGAACGATATGA,1.25
11,CCTGCTAGGTCAATGGCCAGCTAAAGCAGCTCGC,-1.08
12,TCGGACAGGTGAAGGTAACTCAGGTACGCAGTCG,-0.211
13,TCATATAGGTAAAACGTGAAAGTCGGTGTGGTAA,0.79
14,GCAGACAGGTGAAACGCAGGTAACTCACGGTGGC,0.104
15,CGTCCAAGGTCAGAGAGGTCAGGGAATGCCGAGT,0.15
16,GCTCGGAGGACAAGCTCAGAGCTTTGTCCGTAGA,-0.667
17,TGTAGTTGGTCACGGAGGTCACACACGACGGGTA,0.96
18,CAAACTAGGTCAAGAGGTCACAGTCCGCTTCCCG,3.61
19,CAAACTAGGTCAAGAGGTCGAAGTCCGCTTCCCG,1.18
20,GCCTACGGGTCAAAGGTTATAGCATGAATAGAAT,1.03

row,Sequence,PBM binding z-score
1,TAGCCTAGGTCATGGGCCAGCATACCACGCGAAC,0.798
2,CGAACTGGGTCATCCAGGACAGTGAATACATTGA,5.1
3,CCAGACAGGTGAAAGATAACTCAGTCTGGTACGC,-0.176
4,CCTACTGGGCCATCAGGTCATTGTTATCAACGTT,1.61
5,CGAACTAGGACAAGGACAGTGAATCTCCGCACGC,0.0656
6,CAGCCTAGGTCACGGCCAGTATAGGAGGAACGTT,0.0261
7,TCATATAGGTAAATGCTAGGTGAAAGCCCGATCT,0.828
8,GCTCGGACGACAAGGTCAGAGCTTTGTCCGTAGA,-1.38
9,CAAGCTAGGTCACGAAAGGTCAAAGTCGAATGAC,2.17
10,TAGGCTAGGTCATGGGCCAGTATACCACGCGAAC,1.69
11,GCAGACAGGTGAAACGCAGGTAAATCAGGGTGGC,-0.773
12,CCTTACGGGTCAAGGTTATTGCACGGGTGGTACG,-0.367
13,ACTGACAGGTGATGAAGGTAACTCAGGCTATCAT,0.404
14,CAAACTAGGTCATCGGAAGGTCAAAGTCCGCATG,2.01
15,CAAACTAGGTAACGAAAGGTCAAAGTCGAATGAC,1.27
16,TCTCGGAGGACCCGAAGGTCAGAGCTTTCCAGAG,-1.17
17,AACACAGGGTCATCGTAGGCCAGAGTACGCACAG,1.2
18,AGAATGAGGTTATTAAGATCCGGGAATTGCGGTC,0.655
19,TCATATAGGTAAATGCTAGATGAAAGTCCGATCT,0.931
20,CCTGCTAGGTCATGGTAAGCTAATCTACAGTATG,0.752
